Screening data as filed in PubChem.
The list is not random: actives were taken first. Their share in the collection is about 21%.
HCV inh: HCV inhibition; Huh7.5.1 HCVcc-Cre infection, luciferase reporter, 44 h; Potency, µM (top dose mostly 41.8 µM), for the others: at the highest dose activity change, negative = inhibition, hits mostly inhibitors; actives 3.4% (n = 340,000); AID 651820; further: potency means the concentration at half of the fitted maximal effect; on the % scale 0 is the no-effect control and ±100 the full control effect
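Luciferase read-out (15 sec integration) after a 15 min room-temperature substrate step quantifies HCVcc-Cre infection. Cells, 1,000 per well, had compound added 4 h post-plating, then virus at ~0.5 moi, and were cultured 44 h.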
Pf growth 48h: P. falciparum growth inhibition at 48 hours (one generation) | Potency, µM (highest dose often 28.7 µM), inactives show at the top dose activity change, negative = inhibition, usual class: inhibitors | P. falciparum luciferase growth in erythrocytes, 48 h | actives 5.9% (n = 310,000) | AID 504832; further: potency means the concentration at half of the fitted maximal effect; on the % scale 0 is the no-effect control and ±100 the full control effect
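Erythrocytes infected with P. falciparum carrying an integrated firefly luciferase reporter (2% hematocrit, 0.1% parasitemia final) were exposed to compounds in RPMI 1640 with 0.5% Albumax at 37 C, 5% CO2. Growth inhibition was scored as reduced luminescence.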
Shiga inhibitor: inhibitors of Shiga toxin in Vero cells; Vero cells, Shiga toxin protein synthesis inhibition reporter; inhibition, % at 38.7 µM; AID 2315; actives 9.2% (n = 290,000); in the data active means inhibition mostly above about 28%, no sharp cut-off; inactive means mostly below about 43%; further: 0% is about no effect
Pf growth 96h: P. falciparum growth inhibition at 96 hours | P. falciparum luciferase reporter growth, 96 h | Potency, µM (series often up to 28.7 µM), without a hit: at the highest dose activity change, negative = inhibition, usual class: inhibitors | actives 6.9% (n = 320,000); further: potency means the concentration at half of the fitted maximal effect; on the % scale 0 is the no-effect control and ±100 the full control effect
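Readout is luminescence from an integrated firefly luciferase in P. falciparum. Red cells, 2% hematocrit and 0.05% parasitemia final, were cultured with compound through two parasite generations (96 hours) at 37 C, 5% CO2.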
Cycloheximide cs: counter-screen for Shiga toxin inhibitors: cycloheximide protein synthesis inhibition; cell reporter, cycloheximide protein synthesis inhibition counterscreen; max response, %; actives 12% (n = 300,000); AID 2314; in the data active means max response mostly above about 13%, no sharp cut-off; inactive means mostly below about 14%; further: read at 38.3 µM for the half of the compounds with a filed dose; 0% is about no effect
AMA1 RON2 block: disrupts binding of P. falciparum AMA1 to RON2; AlphaScreen AMA1-biotinylated RON2 peptide binding; Potency, µM (series often up to 58.2 µM), for inactives: top-dose activity change, negative = inhibition, hits mostly inhibitors; AID 720542; actives 0.2% (n = 360,000);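 further: potency means the concentration at half of the fitted maximal effect; 0% = vehicle wells and -100% = peptide control; nearly all actives have a fitted effect of over 45% in size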
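AMA1 (3D7) with his tag at 25 nM final met compounds first, then biotinylated RON2 peptide at 25 nM; detection used donor plus acceptor beads, 10 µg/mL apiece, read by AlphaScreen after 30 min at room temperature.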
* marks the source's active call; other numbers are inactive results; ? = inconclusive; · = no result shown; [ ] = dose if it differs, or a comment. Unless noted, the call rests on the fitted dose curve; in most records, active means well fitted curve in the direction sought with a large enough effect; inconclusive means small, poorly fitted or top-dose-only effect, or another doubt; inactive means no such curve, though single readings can be large; an effect the other way counts as inactive or inconclusive.

SMILES	HCV inh	Pf growth 48h	Shiga inhibitor	Pf growth 96h	Cycloheximide cs	AMA1 RON2 block
COc1ccc(S(=O)(=O)NCc2ccc(C(=O)O)cc2)cc1	14%	-19%	-1	?	-3	7%
CC(C)(C)C(=O)Cn1ncc(Br)c(Br)c1=O	10µM*	-31%	-28	7%	-10	4%
CC(=O)c1cccc(NC(=O)NC2CCCCC2)c1	-7%	·	17	?	16	11%
Cc1ccc2nc(Nc3ccc(C)c(C)c3)c3nncn3c2c1	22µM*	?	28*	2%	12	-8%
CCC(=O)N1CCN(c2nc(-c3ccc(Cl)cc3)cs2)CC1	?	10%	63*	-7%	35*	0%
CCOC(=O)C1CCN(C(=O)c2cc(C(C)(C)C)nn2Cc2ccccc2)CC1	-3%	1.2µM*	-23	1.2µM*	-1	3%
Cc1ccc(-n2c(-c3cccs3)nc3nc4ccccc4nc32)cc1	7%	1%	-8	2.9µM*	-2	·
COc1ccc(OC(=O)c2ccncc2)cc1	13%	-8%	-15	35%	6	6%
NNC(=O)c1cc(S(=O)(=O)N2CCOCC2)c[nH]1	-14%	-27%	·	-20%	·	99%
O=C(NCCCc1ccccc1)c1ccc(F)cc1	15%	38%	55*	17µM*	34*	7%
CN(c1ccccc1)S(=O)(=O)c1ccc(NC(=O)c2ccco2)cc1	-3%	6%[5.75 µM]	20	-18%	14	-3%
O=c1ccn2c(n1)SC(c1ccccc1)C2 (configuration not stated)	·	·	·	·	·	-2%
CSCCCc1cn([C@@H](CO)C(=O)NCCCCCCCCCCC(=O)N2CCNCC2)nn1	4%	15µM*	·	-77%	·	-2%
O=C(Nc1ccccc1)c1ccsc1	8%	33%	54	29%	27*	17%
CC1CCC(NC(=O)COC(=O)CCC(=O)c2ccc(Cl)s2)CC1 (configuration not stated)	6%	-11%	·	36%	·	12%
COc1ccc(OC)c(NC(=O)CSc2nc(=O)n(Cc3ccccn3)c3c2CCC3)c1	?	?	·	?	·	10%
CC(=O)Nc1ccc(S(=O)(=O)NCC2CC3CCC2C3)cc1 (configuration not stated)	-30%	·	·	·	·	-4%
COc1ccc(NC(=O)CN(C)C2=NS(=O)(=O)c3ccccc32)cc1Cl	2%	·	·	·	·	-8%
CCCc1nc(SCC(=O)c2ccc(OC)cc2)c2ccccc2n1	13µM*	?	-3	37%	-1	51%
O=C(NC1CCCCC1)C(c1ccccc1)N(Cc1ccco1)C(=O)Cn1cnc2ccccc21 (configuration not stated)	-9%	3.7µM*	8	81%	-5	-1%
COC(=O)c1c(NC(=O)c2ccccc2C(=O)O)sc2c1CCCC2	·	·	·	·	·	2%
O=C(N/N=C/c1ccc(Cl)cc1)c1n[nH]c2c1CCCC2	-11%	101%	83*	57%	41*	17%
O=C(CSc1cccc[n+]1[O-])Nc1ccc(N2CCOCC2)cc1	·	13%	38	25%	7	·
CCC(c1nnnn1CCOC)N(Cc1ccc(C)cc1)Cc1cc2cc(OC)ccc2[nH]c1=O (configuration not stated)	6%	10µM*	21	8%	4	-10%
CCOC(=O)N1CCN(C(=O)CSCc2ccccc2Cl)CC1	7%	21%	44*	-24%	26	-3%
SMILES	HCV inh	Pf growth 48h	Shiga inhibitor	Pf growth 96h	Cycloheximide cs	AMA1 RON2 block
C[C@H](CO)N1C[C@H](C)[C@@H](CN(C)S(C)(=O)=O)Oc2ccc(NC(=O)NC3CCCCC3)cc2C1=O	32%	·	·	·	·	-8%
CCOC(=O)c1ccc(N(C(=O)CNC(=O)c2ccco2)C(C(=O)NCC2CCCO2)c2ccc(OC)c(OC)c2)cc1 (configuration not stated)	-3%	0%	-13	77%	1	-6%
CCC1Sc2ccc(S(=O)(=O)Nc3ccc(OC)cc3)cc2NC1=O (configuration not stated)	-15%	9%	-7	?	1	-1%
O=C(N/N=C/c1ccc(Cl)cc1)c1sccc1OCc1ccc(F)cc1	?	?	-2	9.3µM*	27*	40µM*
COc1ccccc1CCNC(C)CCc1ccc(O)cc1 (configuration not stated)	4%	-3%	-4	3%	-2	6%
COc1cc(C(=S)N2CCCCC2)ccc1OCC(=O)Nc1ccccc1Cl	?	-16%[5.75 µM]	8	0%	-5	-10%
Cc1c(CN(C)C(=O)/C=C/c2ccc([N+](=O)[O-])cc2)cnn1C	0%	-2%	-13	244%	-5	1%
CCOC(=O)c1cnc(SCc2ccc(Cl)c(Cl)c2)nc1N1CC1	11µM*	·	·	·	·	0%
COC(=O)[C@H](CC(C)C)NC(=O)CC[C@H]1O[C@@H](n2ccc(=O)[nH]c2=O)[C@H](O)[C@@H]1O	·	·	·	·	·	0%
Cc1ccccc1CN1C(=O)CN(S(C)(=O)=O)CC1(C)C(=O)NCc1ccccc1 (configuration not stated)	·	·	·	·	·	-8%
N#C/C(=C\c1cc(O)c(O)c(O)c1)C(N)=O	17%	10µM*	-8	?	-2	?
O=C(CN1C(=O)NC2(CCCCCC2)C1=O)c1cccs1	-16%	3%	·	51%	·	-1%
CN(C)C(=O)c1cccc(-c2cccc(-c3nc(C(=O)NCc4ccccc4)cc4c3[C@@H](CCO)N(S(=O)C(C)(C)C)C4)c2)c1 (some centres not stated)	·	·	·	·	·	-10%
Cc1nn(-c2ccc(N3CCCCC3)nn2)c(C)c1CCC(=O)Nc1ccc(F)cc1	?	16%	55*	?	34*	-12%
O=C(Nc1nnc(SCC(=O)N2CCCc3ccccc32)s1)c1ccccc1	6%	45%	41*	15%	34*	3%[2.32 µM]
COc1ccc(/C=C2/SC(=O)N(CCNC(=O)C3CCCN3C(=O)c3cccs3)C2=O)cc1 (configuration not stated)	?	?	63*	?	32*	3%
Cc1cccc(OCCOC(=O)CN2C(=O)NC3(CCCC3)C2=O)c1	5%	58%	·	8%	·	0%
CC1(C(=O)NC2CCCCC2)CCC(=O)N1CC(F)(F)F (configuration not stated)	·	·	·	·	·	6%
CC(C)c1cc(C(=O)N/N=C/c2c[nH]c3ccccc23)n[nH]1	-10%	3%	53*	-2%	17*	21%
